From PubChem BioAssay (EPA / NIEHS)
Some compounds were tested as several samples or in several runs, with calls that do not always agree. Active and inactive are the calls of the source. Rule for the calls: active = hit-call score of the fitted dose curve at least 0.9, where 1 is the maximum; inactive = score below 0.9.

read-out: Fatty acid synthase (Homo sapiens) (UniProt P49327); assay: LTEA_HepaRG_FASN: Life Technologies and Expression Analysis (LTEA) Assay for Fatty Acid Synthase (FASN) using HepaRG (AID 2283448); details: mRNA level, 48 h; actives raise or lower the signal
Description: LTEA_HepaRG is a cell based, multiplexed-readout assay that uses HepaRG, a human liver cell line, with measurements taken at 48 hours after chemical dosing on a 96-well plate.LTEA_HepaRG_FASN is one of 102 assay component(s) measured in the LTEA HepaRG cell culture assay. It is a marker of Steatosis.Data from the assay component LTEA_HepaRG_FASN was analyzed into 1 endpoint. This assay endpoint, LTEA_HepaRG_FASN, was analyzed with bidirectional fitting relative to DMSO as the negative control and baseline of activity. Using a type of inducible reporter, measures of mRNA induction for gain or loss-of-signal activity can be used to understand regulation of transcription factor activity. To generalize the intended target to other relatable targets, this assay endpoint is annotated to the lyase intended target family, where the subfamily is fatty acid synthase.
A total of 1060 chemcials from the ToxCast library were tested in eight-point concentration-response experiments. Cell culture and cytotoxicity assays were conducted at Thermo Fisher Scientific's Custom Services facility (Madison, WI). A single lot of human HepaRG cells (Thermo Fisher Scientific, Frederick, MD) was used for the cell culture experiments. 96-well format collagen type I coated plates of human HepaRG cells were prepared using established methods. Briefly, cryopreserved HepaRG cells were thawed, plated at a density of approximately 100,000 cells/well in HepaRG Thaw, Plate, and General Purpose media (HPRG770, Thermo Fisher Scientific), and incubated for 48 hours. 0.5% DMSO was selected as vehicle control to balance the requisite need of DMSO in HepaRG cultures to maintain differentiation (for example, baseline metabolism, proportions of hepatocytes vs. cholangiocytes), while enabling further hepatic receptor pathway activation (for example, PXR and CAR) in response to chemical exposure. 48 hours after plating, the culture medium was replaced with HepaRG Serum-Free Incudtion Media. Cells were exposed to each test chemical in duplicate and maintained in CO2 incubators for another 48 hours. Chemical plates were thawed to room temperature and 200x concentrations of treatment groups were prepared. 8-point conentration-reponse curves were made with the highest exposure at 100 uM, followed by half-log dilutions, all in 0.5% DMSO. Each test plate contained variouse controls, induction positive controls (1mM phenobarbital), cytotoxicity positive controls ([…] aflatoxin B1), vehicle controls (0.5% DMSO), and total lysis controls (0.5% DMSO). Cell morphology images were taken using an Essen IncuCyte FLR automated microscope, with six 96-well plates imaged in about 24 minutes. Images were captured and exported and JPEG files. Spent culture media was transfered to black-well plates for the LDH assay, and remaining media was sorted at -80 C for later use. Cells were treated with RLT buffer and frozen until shipped for gene expression analysis. Total RNA was isolated from the cell suspension in 75 uL of Buffer RLT (Qiagen, Germantown, MD 20874) by Quintiles/Expression Analysis (Durham, NC) using a custom isolation procedure. Total RNA from each plate well was transferred to a preamplification plate. Fluidigm's 96.96 Dynamic ArrayTM (Fluidigm, Amsterdam, the Netherlands) technology was used for gene expression analyses by quantitative reverse transcription polymerase chain reaction (qRT-PCR, performed by Quintiles/Expression Analysis, Durham, NC)89. Standard TaqManTM Assays (Applied Biosystems/ThermoFisher Scientific, Foster City, CA) were used to assess the expression of 93 genes selected based on their selectivity and sensitivity to important hepatic receptors known to be modulated by environmental chemicals; importance in human hepatocyte functionality; and hepatotoxicity. […]

Sequence of Fatty acid synthase (Homo sapiens) (P49327 whole entry, looked up): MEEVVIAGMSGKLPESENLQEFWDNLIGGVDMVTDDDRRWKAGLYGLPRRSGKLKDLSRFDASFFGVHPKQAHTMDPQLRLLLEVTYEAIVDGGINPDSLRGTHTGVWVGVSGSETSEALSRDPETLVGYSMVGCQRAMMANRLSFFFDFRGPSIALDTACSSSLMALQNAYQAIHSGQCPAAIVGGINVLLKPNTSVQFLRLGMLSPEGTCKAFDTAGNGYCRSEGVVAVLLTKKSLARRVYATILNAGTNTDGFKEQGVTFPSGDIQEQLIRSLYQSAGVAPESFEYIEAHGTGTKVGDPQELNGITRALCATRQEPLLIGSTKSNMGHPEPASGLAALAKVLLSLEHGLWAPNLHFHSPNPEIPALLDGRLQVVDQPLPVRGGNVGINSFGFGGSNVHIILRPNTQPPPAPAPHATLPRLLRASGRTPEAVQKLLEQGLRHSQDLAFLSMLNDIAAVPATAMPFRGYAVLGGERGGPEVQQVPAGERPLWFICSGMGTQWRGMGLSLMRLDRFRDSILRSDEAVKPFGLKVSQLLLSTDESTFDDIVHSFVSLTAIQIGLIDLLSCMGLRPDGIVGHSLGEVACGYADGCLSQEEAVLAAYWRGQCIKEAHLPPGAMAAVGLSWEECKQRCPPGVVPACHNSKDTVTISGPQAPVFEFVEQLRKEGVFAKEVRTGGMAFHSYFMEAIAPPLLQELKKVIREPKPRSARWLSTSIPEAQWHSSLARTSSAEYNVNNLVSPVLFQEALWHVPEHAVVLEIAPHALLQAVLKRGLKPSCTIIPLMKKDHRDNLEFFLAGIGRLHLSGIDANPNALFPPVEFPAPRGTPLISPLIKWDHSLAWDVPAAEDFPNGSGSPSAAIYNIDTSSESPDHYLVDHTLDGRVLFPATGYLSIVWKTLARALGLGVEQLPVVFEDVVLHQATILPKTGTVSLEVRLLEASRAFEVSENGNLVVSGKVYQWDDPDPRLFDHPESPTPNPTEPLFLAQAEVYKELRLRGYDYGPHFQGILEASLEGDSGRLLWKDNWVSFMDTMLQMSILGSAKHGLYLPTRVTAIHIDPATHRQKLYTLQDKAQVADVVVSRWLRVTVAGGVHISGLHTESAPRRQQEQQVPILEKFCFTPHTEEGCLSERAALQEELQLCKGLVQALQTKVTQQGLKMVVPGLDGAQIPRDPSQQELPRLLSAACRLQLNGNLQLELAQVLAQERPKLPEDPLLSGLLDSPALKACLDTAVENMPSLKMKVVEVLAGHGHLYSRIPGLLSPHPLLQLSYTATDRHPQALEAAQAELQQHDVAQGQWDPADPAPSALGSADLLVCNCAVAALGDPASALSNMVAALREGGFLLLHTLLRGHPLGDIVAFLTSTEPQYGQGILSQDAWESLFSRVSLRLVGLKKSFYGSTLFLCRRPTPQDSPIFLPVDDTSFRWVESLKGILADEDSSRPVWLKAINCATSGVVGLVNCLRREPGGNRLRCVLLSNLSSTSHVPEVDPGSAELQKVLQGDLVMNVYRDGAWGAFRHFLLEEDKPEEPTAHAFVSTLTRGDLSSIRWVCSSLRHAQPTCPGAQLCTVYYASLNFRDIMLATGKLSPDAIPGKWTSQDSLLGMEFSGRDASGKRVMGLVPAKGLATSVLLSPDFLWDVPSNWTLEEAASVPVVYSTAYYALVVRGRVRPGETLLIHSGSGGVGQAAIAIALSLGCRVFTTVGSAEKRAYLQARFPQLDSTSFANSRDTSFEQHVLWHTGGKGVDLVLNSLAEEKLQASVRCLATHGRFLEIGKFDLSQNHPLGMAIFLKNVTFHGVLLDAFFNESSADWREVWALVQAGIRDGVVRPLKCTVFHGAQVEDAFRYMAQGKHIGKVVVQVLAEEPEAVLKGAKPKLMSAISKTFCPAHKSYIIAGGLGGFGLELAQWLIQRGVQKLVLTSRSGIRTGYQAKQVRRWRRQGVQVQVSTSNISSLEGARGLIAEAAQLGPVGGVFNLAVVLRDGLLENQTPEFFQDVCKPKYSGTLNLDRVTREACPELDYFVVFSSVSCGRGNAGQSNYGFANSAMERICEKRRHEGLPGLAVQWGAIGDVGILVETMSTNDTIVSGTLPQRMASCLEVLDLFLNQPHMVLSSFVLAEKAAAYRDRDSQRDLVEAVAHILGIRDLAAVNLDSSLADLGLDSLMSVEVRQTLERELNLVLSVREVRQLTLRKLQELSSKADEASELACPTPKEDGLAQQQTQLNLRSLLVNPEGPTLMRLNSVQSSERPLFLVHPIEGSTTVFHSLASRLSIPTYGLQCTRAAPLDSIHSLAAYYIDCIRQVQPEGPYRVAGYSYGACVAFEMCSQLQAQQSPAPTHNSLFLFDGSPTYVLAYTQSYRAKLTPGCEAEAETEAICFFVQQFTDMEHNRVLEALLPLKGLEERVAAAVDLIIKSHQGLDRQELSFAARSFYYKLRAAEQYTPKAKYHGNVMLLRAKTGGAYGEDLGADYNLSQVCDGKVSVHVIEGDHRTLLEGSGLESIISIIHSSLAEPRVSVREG

| SMILES | outcome | AC50 |
| --- | --- | --- |
| C[C@]12CCC(=O)C[C@@H]1CC[C@@H]1[C@@H]2CC[C@]2(C)[C@@H](O)CC[C@@H]12 | inactive | – |
| CC12CC1(C)C(=O)N(c1cc(Cl)cc(Cl)c1)C2=O (stereo unspecified) | – | 5.61 µM (active) |
| O=C(O)C(F)(F)C(F)(F)C(F)(F)C(F)(F)C(F)(F)C(F)(F)F | inactive | – |
| CC(=O)[O][Hg][c]1ccccc1 | – | 2.25 µM (active) |
| O=C(Nc1ccc2[nH]ccc2c1)c1cc2cc(F)ccc2n1Cc1cccc(F)c1 | – | 24.3 µM (active) |
| CCC(=O)C(CC(C)N(C)C)(c1ccccc1)c1ccccc1 (stereo unspecified) | inactive | – |
| O=C(O)C(F)(F)C(F)(F)C(F)(F)C(F)(F)C(F)(F)C(F)(F)C(F)(F)C(F)(F)C(F)(F)C(F)(F)F | inactive | – |
| CC(C)(OO)c1ccccc1 | inactive | – |
| CN(C)N=O | inactive | – |
| CCOP(=S)(OCC)Oc1nc(Cl)c(Cl)cc1Cl | inactive | – |
| COc1cc(-c2ccc(N)c(OC)c2)ccc1N | inactive | 55.6 µM (active) |
| NC(=O)O | inactive | – |
| CC(C)(C)CC(C)(C)c1ccc(O)cc1 | inactive | – |
| CCCCCCCCc1ccc(O)cc1 | inactive | – |
| CCOP(=S)(OCC)SCSP(=S)(OCC)OCC | – | 90.8 µM (active) |
| O=C1C2(Cl)C3(Cl)C4(Cl)C(Cl)(Cl)C5(Cl)C3(Cl)C1(Cl)C5(Cl)C24Cl (stereo unspecified) | – | 93.5 µM (active) |
| O=c1[nH]c(=O)[nH]c(=O)[nH]1 | inactive | – |
| C=C(C)C(=O)[O][Sn]([CH2]CCC)([CH2]CCC)[CH2]CCC | inactive | – |
| ClC1(Cl)C2(Cl)C3(Cl)C4(Cl)C(Cl)(Cl)C5(Cl)C3(Cl)C1(Cl)C5(Cl)C24Cl (stereo unspecified) | – | 3.24 µM (active) |
| C[C@@H]1C[C@@H]([C@H](O)CC2CC(=O)NC(=O)C2)C(=O)[C@@H](C)C1 | – | 4.28 µM (active) |
| O=[N+]([O-])c1ccc(O)c([N+](=O)[O-])c1 | – | 13.1 µM (active) |
| C=CC(=O)OCCCCCC(C)C | inactive | – |
| CCN1CCC2(CC1)COc1cc3c(cc12)N(C(=O)c1ccc(-c2ccc(-c4nnc(C)o4)cc2C)cc1)CC3 | – | 29.9 µM (active) |
| Cn1sc(Cl)cc1=O | inactive | – |
| CC(C)(C)c1cc(O)ccc1O | inactive | – |
| Oc1cccc2cccnc12 | inactive | – |
| ClCC(Cl)CCl | inactive | – |
| CCC(C)(C)c1ccc(O)c(C(C)(C)CC)c1 | inactive | – |
| O=C(O)C(Cl)(Cl)Cl | inactive | – |
| Cc1ccccc1N | inactive | – |
